# Measurements as given in PubChem BioAssay (Tox21).
# Inconclusive results are not listed. The source holds several records for some structures; these can differ, active in one and inactive in another. Activity calls are given as the source filed them. Calls follow the shape of the full dose curve. Numbered stars: 1 amine (or outer) side, 2 acyl side, 3 side chain; on linkers, the order of the positions; unused ones are H or OH. Bridge positions count the residues as written; N and C are the ends. Square brackets hold non-standard residues; d marks the D form. Peptide text beside a SMILES is read from it. I, II: the chains in the order shown. Actinocin(9to1) = Cc1c2oc3c(C)ccc(C(=O)[*:1])c3nc-2c(C(=O)[*:2])c(N)c1=O; NMeV = CN[C@H](C(=O)O)C(C)C; Sar = CNCC(=O)O
# Experiment: p53 small molecule agonists, cell-based qHTS assay with human liver microsomes (AID 1963577);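 also: p53 response element beta-lactamase reporter cells with liver microsomes plus NADPH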
# Conditions: HCT-116 p53RE-bla with human liver microsomes, ratio, 16 h; series mostly up to 66 µM; activation: at the top concentration
# Procedure, shortened: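 Metabolically competent format: test substances, human liver microsomes and NADPH (both 0.5 mg/mL final) incubated with p53RE-bla cells 16 h at 37 C. Beta-lactamase reporter signal then quantified by fluorescence.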
# % is scaled to controls: 0 for no effect and ±100 for the full control effect.
SMILES,activation,Potency
COC(=O)c1c(Cl)c(Cl)c(C(=O)OC)c(Cl)c1Cl,0.801% (inactive),–
c1ccc2cc3c4ccccc4c4ccccc4c3cc2c1,-0.701% (inactive),–
CC(C)=CCC[C@H](C)CC=O,4.68% (inactive),–
CCCCCC(=O)O[C@]1(C(C)=O)CC[C@H]2[C@@H]3CCC4=CC(=O)CC[C@]4(C)[C@H]3CC[C@@]21C,–,inactive
BrC1CCC(Br)C(Br)CCC(Br)C(Br)CCC1Br (centres undefined),-2.75% (inactive),–
O=[N+]([O-])c1ccc2c(c1)Cc1ccccc1-2,–,inactive
C=C(C)C(=O)OCCCCCCOC(=O)C(=C)C,-2.34% (inactive),–
"Cc1c2oc3c(C)ccc(C(=O)N[C@@H]4C(=O)N[C@H](C(C)C)C(=O)N5CCC[C@H]5C(=O)N(C)CC(=O)N(C)[C@@H](C(C)C)C(=O)O[C@@H]4C)c3nc-2c(C(=O)N[C@@H]2C(=O)N[C@H](C(C)C)C(=O)N3CCC[C@H]3C(=O)N(C)CC(=O)N(C)[C@@H](C(C)C)C(=O)O[C@@H]2C)c(N)c1=O (I: T[dV]P[Sar][NMeV] / II: T[dV]P[Sar][NMeV]; ester I:1-I:C, II:1-II:C; linker I:N-II:N via Actinocin(9to1))",–,inactive
O=[N+]([O-])c1ccccc1Nc1ccccc1,-5.97% (inactive),–
O=C1CCCCCCCCCCCCCCCO1,-10.2% (inactive),–
O=C(O[C@@H](C(=O)O)[C@@H](OC(=O)c1ccccc1)C(=O)O)c1ccccc1,1.62% (inactive),–
CCC(=O)OC(C)c1ccccc1 (centres undefined),-4.07% (inactive),–
CC(C)CC(C)(N)C#N (centres undefined),2.49% (inactive),–
Cc1cc(C)cc(O)c1,–,inactive
C=C(C)[C@@H]1CCC2=CC(=O)C[C@@H](C)[C@]2(C)C1,0.0815% (inactive),–
COCCOCCOCCOCCO,-2.12% (inactive),–
CCCCCCCCCCCCCCC(=O)NC(CO)CCCCCCCCCCCCCC (centres undefined),-2.34% (inactive),–
C[C@@H]1CCC[C@H](C)N1CCCC(O)(c1ccccc1)c1ccccn1 (some centres undefined),0.707% [at 30.3 µM] (inactive),–
CN(C)c1ccc(C(=N)c2ccc(N(C)C)cc2)cc1,–,inactive
CCCCCCCCCC/C=C/C#N,3.85% (inactive),–
FC(F)(F)C(Cl)(Cl)Cl,-0.97% (inactive),–
COC(=O)Cc1cccc2ccccc12,0.0838% (inactive),–
CCCc1c2oc(C(=O)O)cc(=O)c2cc2c(=O)cc(C(=O)O)n(CC)c12,-1.33% [at 30.3 µM] (inactive),–
O=C(O)Cc1ccc(CCNS(=O)(=O)c2ccc(Cl)cc2)cc1,0.872% [at 30.3 µM] (inactive),–

# Experiment: p53 small molecule agonists, cell-based qHTS assay with rat liver microsomes (AID 1963578)
# Conditions: HCT-116 p53RE-bla, beta-lactamase ratio, 16 h; series mostly up to 66 µM; activation: at the top concentration
# Procedure, shortened: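 Each plate received p53RE-bla cells, then compound, then rat liver microsomes and NADPH (both 0.5 mg/mL final). Plates were held 16 h at 37 C, and beta-lactamase activity was detected with LiveBLAzer over 2 h.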
SMILES,activation,Potency
Cn1cc(S(C)=O)c(=O)c2ccc(F)cc21 (centres undefined),2.99% [at 30.3 µM] (inactive),–
O=Cc1ccc(C(=O)O)cc1,-1.87% (inactive),–
CCC(=O)OCc1ccccc1,-2.91% (inactive),–
CCC1COC(=O)O1 (centres undefined),-1.18% (inactive),–
CCN1CCCC(OC(=O)C(c2ccccc2)c2ccccc2)C1 (centres undefined),1.09% [at 30.3 µM] (inactive),–
CN(C)CCCNCCCN(C)C,1.13% (inactive),–
O=c1[nH]c(=O)c2ccccc2o1,2.49% [at 30.3 µM] (inactive),–
CCCCCCCCCC(C)=O,-0.253% (inactive),–
CNC(=O)Nc1ccc(Cl)c(Cl)c1,1.09% (inactive),–
[Cl][Eu]([Cl])[Cl],0.789% (inactive),–
c1cnc2cc3c(cc2n1)C1CNCC3C1,-3.3% [at 30.3 µM] (inactive),–
Nc1c(NC/C=C\COc2cc(CN3CCCCC3)ccn2)c(=O)c1=O,0.229% [at 13.6 µM] (inactive),–
CCc1ccc(C=O)cc1,-4.44% (inactive),–
CO[C@H]1C=CO[C@@]2(C)Oc3c(C)c(O)c4c(O)c(c(/C=N/N5CCN(C)CC5)c(O)c4c3C2=O)NC(=O)/C(C)=C\C=C[C@H](C)[C@H](O)[C@@H](C)[C@@H](O)[C@@H](C)[C@H](OC(C)=O)[C@@H]1C,–,inactive
Cc1cc(C)c(C(=O)O)c(C)c1,0.93% (inactive),–

# Experiment: p53 small molecule agonists, cell-based qHTS assay with human liver microsomes: qHTS cell viability counter screen (AID 1963579); also: nearly all actives have a fitted effect of over 45% in size; also: potency is read from the fitted curve at half-maximal effect
# Conditions: p53RE-bla HCT-116 viability, ATP luminescence, 16 h, HLM; series mostly up to 66 µM; activity change, negative = cytotoxicity: at the top concentration
# Procedure, shortened: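 Tox21 library compounds, delivered from DMSO stocks, were tested on p53RE-bla cells together with 0.5 mg/mL human liver microsomes and 0.5 mg/mL NADPH (final) over 16 h at 37 C; CellTiter-Glo luminescence served as the cytotoxicity measure.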
SMILES,Potency,"activity change, negative = cytotoxicity"
COC(=O)c1c(Cl)c(Cl)c(C(=O)OC)c(Cl)c1Cl,inactive,–
c1ccc2cc3c4ccccc4c4ccccc4c3cc2c1,–,4.62% (inactive)
Cn1cc(S(C)=O)c(=O)c2ccc(F)cc21 (centres undefined),–,16.5% [at 30.3 µM] (inactive)
O=Cc1ccc(C(=O)O)cc1,–,3.66% (inactive)
CC(C)=CCC[C@H](C)CC=O,–,3.28% (inactive)
CCC(=O)OCc1ccccc1,–,2.1% (inactive)
CCCCCC(=O)O[C@]1(C(C)=O)CC[C@H]2[C@@H]3CCC4=CC(=O)CC[C@]4(C)[C@H]3CC[C@@]21C,20.3 µM (active) and inactive,–
BrC1CCC(Br)C(Br)CCC(Br)C(Br)CCC1Br (centres undefined),inactive,–
O=[N+]([O-])c1ccc2c(c1)Cc1ccccc1-2,inactive,–
CCC1COC(=O)O1 (centres undefined),–,0.723% (inactive)
C=C(C)C(=O)OCCCCCCOC(=O)C(=C)C,–,3.06% (inactive)
O=[N+]([O-])c1ccccc1Nc1ccccc1,–,1.74% (inactive)
CCN1CCCC(OC(=O)C(c2ccccc2)c2ccccc2)C1 (centres undefined),–,-5.79% [at 30.3 µM] (inactive)
O=C1CCCCCCCCCCCCCCCO1,–,-25.1% (inactive)
O=C(O[C@@H](C(=O)O)[C@@H](OC(=O)c1ccccc1)C(=O)O)c1ccccc1,–,-7.44% (inactive)
CN(C)CCCNCCCN(C)C,–,-9.39% (inactive)
CCC(=O)OC(C)c1ccccc1 (centres undefined),–,4.38% (inactive)
CC(C)CC(C)(N)C#N (centres undefined),–,11.8% (inactive)

SMILES,Potency,"activity change, negative = cytotoxicity"
Cc1cc(C)cc(O)c1,inactive,–
C=C(C)[C@@H]1CCC2=CC(=O)C[C@@H](C)[C@]2(C)C1,–,10% (inactive)
O=c1[nH]c(=O)c2ccccc2o1,–,-8% [at 30.3 µM] (inactive)
CCCCCCCCCCCCCCC(=O)NC(CO)CCCCCCCCCCCCCC (centres undefined),–,-0.206% (inactive)
C[C@@H]1CCC[C@H](C)N1CCCC(O)(c1ccccc1)c1ccccn1 (some centres undefined),–,11.1% [at 30.3 µM] (inactive)
CCCCCCCCCC(C)=O,–,-9.83% (inactive)
CN(C)c1ccc(C(=N)c2ccc(N(C)C)cc2)cc1,inactive,–
CNC(=O)Nc1ccc(Cl)c(Cl)c1,–,-3.36% (inactive)
[Cl][Eu]([Cl])[Cl],–,0.0297% (inactive)
c1cnc2cc3c(cc2n1)C1CNCC3C1,–,-24.5% [at 30.3 µM] (inactive)
Nc1c(NC/C=C\COc2cc(CN3CCCCC3)ccn2)c(=O)c1=O,–,5.4% [at 13.5 µM] (inactive)
FC(F)(F)C(Cl)(Cl)Cl,–,1.38% (inactive)
CCc1ccc(C=O)cc1,–,2.96% (inactive)
COC(=O)Cc1cccc2ccccc12,–,11% (inactive)
CCCc1c2oc(C(=O)O)cc(=O)c2cc2c(=O)cc(C(=O)O)n(CC)c12,–,7.26% [at 30.3 µM] (inactive)
CO[C@H]1C=CO[C@@]2(C)Oc3c(C)c(O)c4c(O)c(c(/C=N/N5CCN(C)CC5)c(O)c4c3C2=O)NC(=O)/C(C)=C\C=C[C@H](C)[C@H](O)[C@@H](C)[C@@H](O)[C@@H](C)[C@H](OC(C)=O)[C@@H]1C,inactive,–
Cc1cc(C)c(C(=O)O)c(C)c1,–,1.26% (inactive)
